# The list is not random: actives were taken first. Their share in the collection is about 19%.
# TDP1 cell noCPT: qHTS for Inhibitors of human tyrosyl-DNA phosphodiesterase 1 (TDP1): qHTS in cells in absence of CPT; Potency, µM (highest dose often 46.2 µM), without a hit: at the top dose activity change, negative = growth inhibition, hits mostly inhibitors; AID 686978, 2013; DT40 Tdp1-/- hTDP1 cells, no CPT, ATP luminescence, 48 h; 420,000 compounds, 15% hits; note: potency is the fitted concentration of half-maximal effect; nearly all actives have a fitted effect of over 55% in size
#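 A cellular qHTS used chicken DT40 cells lacking endogenous Tdp1 but carrying stably transfected human TDP1. Compounds were applied without camptothecin, and cell growth kinetics were judged by ATP-dependent luminescence after ≥48 hr.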
# uPA surface inh: cell surface uPA generation inhibition; 330,000 compounds, 0.31% hits; Potency, µM (series often up to 38.3 µM), inactives show top-dose activity change, negative = inhibition, actives largely listed as inhibitors; cell surface uPA generation assay, qHTS; active = well fitted inhibition curve with a large enough effect; inconclusive = small, poorly fitted or top-dose-only effect; inactive = no such curve, though single readings can be large or run the other way; tested in mouse RAW 264.7 cells; note: potency is the fitted concentration of half-maximal effect; nearly all actives have a fitted effect of over 55% in size
# IL1B secr inh: inflammasome signaling inhibition, IL-1 beta readout. activity change, % at 57.5 µM. THP-1 LPS/ATP IL-1B secretion, AlphaLISA, 16 h; hits give low values. 360,000 compounds, 4.7% hits; in the data active = activity change below about -50%; inconclusive = mostly about -30% to -49%
#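 THP-1 cells pretreated 1 hr with compounds (up to 57.5 uM final), then stimulated with LPS (250 ng/mL final) plus ATP (1.25 mM final); secreted IL-1B measured by AlphaLISA after 16 hr, decreased signal indicating inhibition.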
# HT1080NT lethal: kills 2HG-producing HT-1080-NT fibrosarcoma cells; HT-1080-NT fibrosarcoma viability, CellTiter-Glo ATP luminescence, 48 h; Potency, µM (doses to about 46.1 µM), for the others: at the highest dose activity, negative = less viability, most hits filed as cytotoxic; 360,000 compounds, 1.6% hits; AID 686970;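 note: NT is the 2HG producing partner of a matched IDH1 knockdown line; potency is the fitted concentration of half-maximal effect; 0% = DMSO-treated cells and -100% = media-only wells without cells; nearly all actives have a fitted effect of over 55% in size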
#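 Viability by CellTiter-Glo luminescence after 48 h compound exposure at 37C of HT-1080-NT cells (750/well, RPMI, 5% FBS). % activity scaled between DMSO wells and medium-only wells, then curve-fitted and categorized by curve class.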
# HT1080 IDH1KD tx: kills HT-1080 cells with IDH1 knockdown; HT-1080 IDH1 knockdown viability, ATP luminescence, 48 h; Potency, µM (top dose mostly 46.1 µM), without a hit: at the highest dose activity, negative = toxicity, hits mostly cytotoxic; 360,000 compounds, 2% hits; AID 686971;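 note: potency is the fitted concentration of half-maximal effect; 0% = DMSO wells and -100% = cell-free medium wells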
#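 Luminescent ATP read-out (CellTiter-Glo, 10 min at room temperature) after 48 h compound exposure at 37 °C gave viability of IDH1-knockdown HT-1080 cells. Activity was normalised to DMSO and cell-free wells, then fitted as concentration-response curves.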
# TDP1 cell CPT: DT40-hTDP1 cell growth loss with CPT | 420,000 compounds, 12% hits | AID 686979 | Potency, µM (doses to about 46.2 µM), for the others: top-dose activity change, negative = growth inhibition, most hits filed as inhibitors | chicken DT40 Tdp1-/-;hTDP1 cells + 20 nM CPT, ATP luminescence, 48 h; note: potency is the fitted concentration of half-maximal effect; nearly all actives have a fitted effect of over 55% in size
#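 Cell growth measured by CellTiter-Glo luminescence after a minimum 48 h, 37 C compound exposure with 20 nM CPT in Tdp1-knockout DT40 cells stably expressing hTDP1, seeded 400/well; qHTS titration format.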
# * hit, by the source's call; u = inconclusive; x = not tested or not shown. Unless noted, calls come from the whole dose curve; as a rule, active = well fitted curve in the direction sought with a large enough effect; inconclusive = small, poorly fitted or top-dose-only effect, or another doubt; inactive = no such curve, though single readings can be large; an effect the other way counts as inactive or inconclusive. Unless noted, % is set by controls: 0 for no effect and ±100 for the full control effect.
SMILES,TDP1 cell noCPT,uPA surface inh,IL1B secr inh,HT1080NT lethal,HT1080 IDH1KD tx,TDP1 cell CPT
COc1ccc(C(=O)NCC(=O)N2CCN(C(=O)c3ccco3)CC2)cc1[N+](=O)[O-],7.8%,-1.5%,3.3,-9.8%,0.7%,-12.1%
COc1cc(S(=O)(=O)N(Cc2ccc(C)cc2)C2CCCCC2)ccc1-n1cnnn1,23.1µM*,16.7%,15.2,3.1%,-4.2%,u
N#Cc1c[nH]n2c(NC3CCCC3)c(-c3ccc(Cl)cc3)nc12,16.4µM*,x,x,x,x,u
COc1cccc(NC(=O)Nc2nnc([C@H]3C[C@H](O)[C@@H](CO)O3)s2)c1,-2.9%,x,-4.5,9.6%,22.6%,u
COc1ccc2c(CC(=O)OCC(=O)N3CCc4ccccc43)coc2c1,18.4µM*,2.7%,12.5,1.3%,0.1%,u
COc1ccc(COC(=O)c2cccc(S(=O)(=O)N3CCN(C(C)=O)CC3)c2)cc1F,u,u,-0.6,-27.4%,-8.6%,u
CC(=O)N1CCCc2cc(S(=O)(=O)N(C)Cc3ccccc3)ccc21,20.6µM*,-1.6%,-18.5,-11.0%,-1.4%,u
O=C(C[n+]1csc2ccccc21)c1ccc(O)c(O)c1,15.8µM*,x,x,x,x,u
CCOC(=O)N1CCc2c(sc3c2c(=O)n(Cc2ccccc2)c(=O)n3Cc2cccc(C)c2)C1,13µM*,15.6%,-18.7,-3.6%,-14.9%,13µM*
CC(C)Oc1cc(F)ccc1-c1cc(C(=O)NCc2ccccn2)[nH]n1,u,x,-9.7,-1.2%,9.1%,u
CCn1c(=O)c2c(nc(SCC(=O)Nc3ccccc3)n2C)n(C)c1=O,-26.8%,-0.8%,41.9,22.9%,13.5%,-12.5%
Cc1cc2oc(C(=O)Nc3sc4c(c3C(=O)NCC3CCCO3)CCC4)cc(=O)c2cc1C (configuration not stated),-20.4%,x,x,x,x,9.1%
Cc1ccc(S(=O)(=O)N2CCN(c3nc(C(C)C)c4c(c3C#N)CC(C)(C)OC4)CC2)cc1,15.8µM*,x,7.0,-4.0%,-28.9%,15.8µM*
OCC1(CO)CCCC(CO)(CO)C1O,-0.2%,0.3%,-6.4,3.6%,9.1%,0.6%
C[C@@]12C(=O)Nc3ccc(Br)cc3C(=O)N1[C@H]1c3cc(Cl)ccc3OC[C@@H]1[C@@H]2c1ccccc1,18.4µM*,-17.0%,-15.7,-15.6%,-11.0%,u
COC(=O)c1sc(NC(=O)OCc2ccccc2)nc1CCNC(=O)OC(C)(C)C,u,x,-3.9,-0.1%,0.0%,u
CCOC(=O)C1=C(CSc2nc(CC)c(C)cc2C#N)OC(N)=C(C#N)C1c1ccccc1 (configuration not stated),23.1µM*,-2.5%,9.9,-2.2%,-0.2%,3.26µM*
FC(F)(F)c1cc(CCN2CCNC[C@@H]2Cc2ccccc2)cc(C(F)(F)F)c1,u,-2.4%,-13.2,-9.5%,2.8%,20.6µM*
COc1ccc(CC(=O)N(C)Cc2ccc(Cl)cc2)cc1S(=O)(=O)N1CCOCC1,u,3.4%,-6.4,-2.1%,0.5%,u
Cc1cc(S(=O)(=O)N2CCN(CC(=O)N(C)Cc3ccccc3)CC2)ccc1Br,14.6µM*,-4.5%,u,2.6%,-11.8%,u
Cc1ccc(NS(=O)(=O)c2ccc(NC(=O)c3ccc(-c4ccccc4)cc3)cc2)c(C)c1,23.1µM*,4.4%,20.1,u,u,23.1µM*
CC(=O)c1ccc(OCc2cc(C(=O)N3CCCCCCC3)no2)cc1,4.11µM*,1.6%,-12.1,0.3%,-10.2%,u
CC1(Cc2ccccc2Cl)C(=O)Nc2cc(-c3ccccc3Cl)ccc21 (configuration not stated),u,x,-2.3,u,u,u
COc1ccc(Cn2c(SCc3ccc(C(=O)NCc4cccs4)cc3)nc3ccncc32)cc1,u,x,x,x,x,18.4µM*
Cc1cc(-c2onc3ccc(Cl)cc23)ccc1O,u,-4.8%,u,-14.5%,-24.9%,u
SMILES,TDP1 cell noCPT,uPA surface inh,IL1B secr inh,HT1080NT lethal,HT1080 IDH1KD tx,TDP1 cell CPT
CC(=O)Nc1ccc(S(=O)(=O)NCC2CC3CCC2C3)cc1 (configuration not stated),u,1.4%,18.0,0.3%,-5.2%,u
COC(=O)c1ccc(Cn2c(SCc3ccccc3)nc3ccncc32)cc1,20.6µM*,x,x,x,x,u
COc1ccc(CCNc2nc(=O)[nH]nc2C)cc1OC,-1.0%,1.8%,5.0,-0.2%,2.3%,-6.7%
CCOc1cc(C2C(C(=O)Nc3ccccc3)=C(C)Nc3ncnn32)cc(Br)c1O (configuration not stated),-20.3%,x,x,x,x,2.1%
O=c1[nH]c2ccc(Cl)cc2c(-c2ccccc2)c1CN1CCOCC1,20.6µM*,-16.8%,-5.1,u,u,u
Cc1cc(C=O)sc1[B-](F)(F)F,-11.8%,-5.2%,-19.0,-4.4%,0.3%,-1.2%
CC(=O)c1cccc(NC(=O)C2CCCN(S(=O)(=O)c3cccc4cccnc34)C2)c1 (configuration not stated),u,2.6%,0.0,-11.7%,-6.3%,20.6µM*
COc1ccc(CN(C(=S)Nc2ccccc2)C2CC(=O)N(c3ccccc3)C2=O)cc1 (configuration not stated),u,3.7%,23.3,-5.6%,-18.1%,u
CCCc1cnc2c(c1SCC(=O)N1CCC(C)CC1)c(=O)n(C)c(=O)n2C,20.6µM*,x,x,x,x,16.4µM*
COc1ccc(/C=N/NC(=O)c2ccc(N3CCCC3=O)cc2)cc1,-7.0%,1.1%,-0.7,-11.8%,-16.7%,10.0%
